Here are results for 1 molecule from PubChem BioAssay AID2263 (National Center for Advancing Translational Sciences (NCATS), 2010).

Some of the results follow. Records with an inconclusive call do not appear. Active and inactive are the calls of the source. The call rests on the fitted dose curve; in most records, active means well fitted inhibition curve with a large enough effect; inconclusive means small, poorly fitted or top-dose-only effect, or effect the other way; inactive means flat fitted curve, though single readings scatter.

Chain of Pyruvate kinase PKM (Homo sapiens) (P14618 whole entry, looked up, canonical isoform): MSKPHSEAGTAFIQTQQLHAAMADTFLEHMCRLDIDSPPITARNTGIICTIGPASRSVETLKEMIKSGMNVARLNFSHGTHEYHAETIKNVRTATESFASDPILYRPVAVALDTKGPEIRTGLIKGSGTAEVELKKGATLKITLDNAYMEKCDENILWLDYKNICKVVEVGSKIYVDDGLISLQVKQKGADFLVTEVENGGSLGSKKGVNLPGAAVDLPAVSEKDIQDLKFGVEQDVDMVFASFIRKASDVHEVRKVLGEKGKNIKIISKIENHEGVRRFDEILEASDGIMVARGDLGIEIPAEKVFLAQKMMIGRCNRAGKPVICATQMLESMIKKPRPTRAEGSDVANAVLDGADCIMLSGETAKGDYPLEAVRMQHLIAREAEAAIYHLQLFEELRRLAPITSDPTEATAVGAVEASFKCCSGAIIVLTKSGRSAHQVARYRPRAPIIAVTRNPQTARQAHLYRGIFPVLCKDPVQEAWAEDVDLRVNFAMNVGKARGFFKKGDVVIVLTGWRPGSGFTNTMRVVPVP

The experiment concerns the target Pyruvate kinase PKM (Homo sapiens) (UniProt P14618). Kind of experiment: Confirmation Concentration-Response Assay for Inhibitors of Human Muscle isoform 2 Pyruvate Kinase. As to conditions: purified hPK-M2, Kinase-Glo ATP luminescence, 1 h; series mostly up to 57.5 µM. An excerpt: NIH Chemical Genomics Center [NCGC] Matthew G. Vander Heiden, M.D., Ph.D. [Harvard Medical School, 77 Avenue Louis Pasteur, Boston, MA 02115] MLPCN Grant: 1 R03 MH085679-01 NCGC Assay Overview: Human pyruvate kinase muscle 2 (hPK-M2) enzyme was supplied as a highly purified (>95% pure) preparation from Harvard Medical School and assayed for its ability to generate ATP from ADP using phosphoenolpyruvate (PEP) as a substrate. ATP generation was detected in a coupled reaction by luciferase-mediated luminescence, an ATP-dependent process. Pyruvate kinase substrates, PEP and ADP, were present in the assay at Km and approximately 10-fold below Km respectively. The enzyme was assayed at an intermediate level of activity to screen for both inhibitors and activators.
NCGC Assay Protocol Summary: Three uL of substrate mix (at r.t.) in assay buffer (50 mM Imidazole pH7.2, 50 mM KCl, 7 mM MgCl2, 0.01% Tween 20, 0.05% BSA) was dispensed into white solid bottom 1,536 well microtiter plates so that the final concentrations of substrates in the assay were 0.1 mM ADP and 0.5 mM PEP. 23 nL of compound were delivered by a pin tool and 1 uL of enzyme mix in assay buffer (4 degree Celsius) was added. […] Two uL of detection mix (Kinase-Glo, Promega; at 4 degree Celsius protected from light) was added and luminescence read by a ViewLux (Perkin Elmer) at 5 second exposure/plate. […]
In general terms: Kinase-Glo reads ATP consumption through a luciferase reaction.
Take `Cc1ccc(-c2nc3ccccn3c2Nc2ccc(F)cc2)o1`: the result was inactive.
